PNC inhibitor: inhibitors of perinucleolar compartment assembly | AID 2417 | activity change (PNC), negative = inhibition, % at 10 µM | PC3M PTB-GFP, PNC prevalence imaging, 16 h; stronger effect = lower value | 140,000 compounds, 3.1% hits;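 active means readout at or below -70, meaning at least 70% loss of cells showing the perinucleolar compartment, a nuclear body marking cancer cells; inconclusive means readout between -30 and a set limit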;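 further: plate controls were DMSO wells for no effect and camptothecin positive control wells for full effect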
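Compounds are pinned in duplicate onto adhered PC3M cells stably expressing GFP-tagged PTB and incubated 16 h at 37 C. Cells are then fixed, nuclei stained with Hoechst, and PNC-positive cells counted.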
LMNA splice mod: modulators of lamin A splicing; HeLa LMNA splicing GFP/RFP minigene ratio, 48 h; Potency, µM (top dose mostly 46.1 µM), inactives show at the top dose ratio change, negative = inhibition, hits mostly inhibitors; 200,000 compounds, 0.01% hits; active means well fitted inhibition curve with a large enough effect in the signal ratio, with a control signal flat, not every such curve was filed as active; inconclusive means small, poorly fitted or top-dose-only effect, or effect the other way, or a change in a side signal; the % refers to the signal ratio; further: potency means the concentration at half of the fitted maximal effect
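Read-out is the ratio of GFP to DsRed2 object intensity, acquired by 488 nm laser-scanning cytometry on HeLa lamin A-EGFP minigene reporter cells. Compound incubation 48 hrs at 37 °C in Opti-MEM with 2% FBS; DMSO 0.5% final.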
ALDH1A1 inh: inhibitors of human aldehyde dehydrogenase 1A1; P00352; AID 1030; 220,000 compounds, 7.3% hits; Purified ALDH1A1, NADH fluorescence, propionaldehyde substrate; Potency, µM (highest dose often 75.3 µM), inactives show at the top dose activity, negative = inhibition, usual class: inhibitors;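 further: potency means the concentration at half of the fitted maximal effect; plate controls were no enzyme wells and a reference inhibitor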
Target sequence (P00352 whole entry, looked up): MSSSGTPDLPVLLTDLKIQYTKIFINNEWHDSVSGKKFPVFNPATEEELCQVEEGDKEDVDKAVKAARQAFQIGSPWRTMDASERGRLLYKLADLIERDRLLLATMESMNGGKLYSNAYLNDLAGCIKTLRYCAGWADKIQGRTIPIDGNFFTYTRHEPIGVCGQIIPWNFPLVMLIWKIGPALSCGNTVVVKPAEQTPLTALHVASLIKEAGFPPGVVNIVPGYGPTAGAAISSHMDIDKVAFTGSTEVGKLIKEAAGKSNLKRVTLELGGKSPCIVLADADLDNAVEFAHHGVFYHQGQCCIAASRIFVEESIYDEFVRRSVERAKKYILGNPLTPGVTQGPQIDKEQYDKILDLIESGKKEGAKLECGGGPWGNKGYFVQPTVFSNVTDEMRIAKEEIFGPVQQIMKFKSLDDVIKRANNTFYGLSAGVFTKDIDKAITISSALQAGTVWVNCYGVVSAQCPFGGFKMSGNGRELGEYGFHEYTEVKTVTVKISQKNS
12-hLO inh: 12-hLO (ALOX12) enzyme inhibition. P18054. purified 12-hLO, xylenol orange hydroperoxide absorbance. Potency, µM (highest dose often 57.1 µM), for the others: at the highest dose activity change, negative = inhibition, most hits filed as inhibitors. 150,000 compounds, 0.12% hits; active means well fitted inhibition curve with a large enough effect; inconclusive means small, poorly fitted or top-dose-only effect; further: potency means the concentration at half of the fitted maximal effect; nearly all actives have a fitted effect of over 55% in size
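150 nM 12hLO, 25 mM Hepes pH 7.0 + 0.01% Triton X-100; cpd preinc 15 min RT; 40 uM arachidonic acid, 30 min RT; Fe-XO 30 min; A573/A405 ratio as read-out.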
HPGD block: blocks human HPGD enzyme activity | P15428 | purified HPGD, NADH fluorescence kinetic, PGE2 substrate | Potency, µM, for the others: top-dose activity change, negative = inhibition, hits mostly inhibitors | 150,000 compounds, 4.3% hits; further: potency means the concentration at half of the fitted maximal effect
Target sequence (P15428 whole entry, looked up): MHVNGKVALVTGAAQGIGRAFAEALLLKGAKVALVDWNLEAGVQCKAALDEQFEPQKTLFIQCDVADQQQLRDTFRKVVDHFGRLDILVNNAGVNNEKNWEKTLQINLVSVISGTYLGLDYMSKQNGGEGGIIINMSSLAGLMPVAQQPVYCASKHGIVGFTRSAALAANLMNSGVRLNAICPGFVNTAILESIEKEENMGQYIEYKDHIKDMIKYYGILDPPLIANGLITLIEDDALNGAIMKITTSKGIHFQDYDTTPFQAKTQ
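NADH formation kinetics: reaction with 30 uM PGE2 and 1 mM NAD+ (final), 20 nM enzyme, Tris-HCl pH 8 with Tween 20, after 15 min compound preincubation at room temperature. Fluorescence change, last versus first of five reads.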
Starred values were filed as active, the others as inactive; ? = inconclusive; · = no result shown; ! = not active in a repeat; [ ] = another dose, or the depositor's remark. In the library only some 10% were active in any assay of this set; here they are far more common. Unless noted, the call rests on the fitted dose curve; in most records, active means well fitted inhibition curve with a large enough effect (not every such curve was filed as active); inconclusive means small, poorly fitted or top-dose-only effect, or another doubt; inactive means no such curve, though single readings can be large or run the other way. Unless noted, on the % scale 0 is the no-effect control and ±100 the full control effect.

SMILES	PNC inhibitor	LMNA splice mod	ALDH1A1 inh	12-hLO inh	HPGD block
CCCCCC(C)N (centres undefined)	·	·	-9.9%	-2.9%	-12.2%
CCC1CCc2c(sc3ncnc(N4CCOCC4)c23)C1 (centres undefined)	-125.8*	-1.9%	-12.2%	8.7%	-27.4%
Cc1ccc(-n2nc(C)c3c2OC(N)=C(C#N)C3c2ccco2)cc1 (centres undefined)	-8.1	2.3%	1.58µM*	-20.5%	?
COC(=O)c1ccc(C)c(NC(=O)c2ccc(Cn3cc([N+](=O)[O-])cn3)o2)c1	?	-1.4%	5.8%	-1.2%	-19.9%
CCc1ccc(NC(=O)CC2C(=O)N(c3ccc(C)cc3)C(=O)N2CCc2ccncc2)cc1 (centres undefined)	·	7.7%[9.22 µM]	3.55µM*	·	·
COC(=O)c1c(N)n(-c2ccc(NC(C)=O)cc2)c2nc3ccccc3nc12	-28.9	-19.2%	?	-16.8%	?
COc1ccccc1NC(=O)c1ccc(NC(=O)COC(=O)C(C)C)cc1	6.6	?	0.891µM*	-1.7%	-4.2%
O=S(=O)(NC(=S)NC1CCCCC1)c1ccc(Cl)cc1	·	·	25.1µM*	·	·
Cc1cc(O)c(C=O)c2c1C(=O)Oc1c(COC(=O)/C=C/C(=O)O)c(O)c(C(=O)O)c(C)c1O2	·	·	4.47µM*	?	1.41µM*
CCN1C(=O)c2cccc3c(NC(=O)c4cccc(N5C(=O)CCC5=O)c4)ccc1c23	3.9	-11.8%	2µM*	0.9%	-14.2%
COc1ccccc1CN1CCCC2(CCN(S(=O)(=O)c3ccccc3)CC2)C1	·	·	2.0%	3.9%	-3.2%
CC1CCCN(c2nc3ccccc3nc2C(C#N)S(=O)(=O)c2ccccc2)C1 (centres undefined)	-15.2	-0.2%	?	-11.0%	-8.3%
C=CCSC1=N/C(=C\c2ccc(C(=O)O)cc2)C(=O)S1	·	·	3.55µM*	·	·
COc1cccc(CNC(=O)c2ccc(-n3c(C)cc4c3CCCC4)cc2)c1	·	-19.2%[46 µM]	·	·	·
c1ccc2[nH]c(CN3CCOCC3)nc2c1	9.6	-3.4%	-3.1%	1.0%	?
O=C1C2C3C=CC(C3)C2C(=O)N1/N=C/c1cn(Cc2ccc(F)cc2)c2ccccc12 (centres undefined)	12.9	12.4%	25.1µM*	-1.2%	-8.6%
O=C(Nc1ccc(NC(=O)c2ccc(S(=O)(=O)c3ccccc3)cc2)cc1)c1ccccc1	?	-4.6%	2.2%	3.1%	?
c1ccc(-c2cnc(-c3cccnc3)o2)cc1	-83.7*	-3.2%	?	-1.6%	?
Oc1ccc(N=Cc2ccc(OCc3ccccc3)cc2)cc1	·	?	20µM*	·	·
CN(C)c1ccc(-c2cncnc2Nc2ccccc2)cc1	·	?	25.1µM*	·	·
COc1cccc(Nc2ncc3nc(-c4cn(C)c5ccccc45)c(=O)n(C[C@H]4CCCO4)c3n2)c1	·	?	8.7%	·	·
O=C1CC(c2ccc3c(c2)OCO3)c2cc(O)ccc2O1 (centres undefined)	·	·	?	-5.2%[0.00818 µM]	39.8µM*
CC(C)CN1CCc2nc(-c3ccccc3)c3c(c2CC1)COC(C)C3 (centres undefined)	·	·	9.4%[13.5 µM]	·	·
Cc1cccc(NC(=O)/C(C#N)=C\c2cc(C)n(-c3ccc(C(=O)O)cc3)c2C)c1	·	·	3.16µM*	·	·
COc1ccc(CN2C=C3C(=O)C(C)(OC(=O)CCc4ccccc4)C(=O)C=C3C=C2c2ccc(C#N)cc2)cc1 (centres undefined)	·	15.5%[9.22 µM]	3.55µM*	-4.6%[11.4 µM]	-9.6%
SMILES	PNC inhibitor	LMNA splice mod	ALDH1A1 inh	12-hLO inh	HPGD block
CC(C)c1ccc(Cn2ccc3c4c(N)nc(NC5CC5)nc4ccc32)cc1	·	·	1.8%	-3.0%	?
CCN(CC)CCNC(=O)c1c(C)oc2ncnc(N3CCOCC3)c12	·	-3.4%[46 µM]	·	·	·
Nn1c(SCc2cccc3ccccc23)nnc1-c1ccco1	-0.7	10.3%	-8.4%	-2.2%	14.1µM*
S=c1[nH]nc(-c2cc(-c3ccccc3)n[nH]2)n1/N=C/c1cccs1	·	·	10.3%	·	·
O=C1/C(=C\c2cccs2)N=C(c2cccs2)N1Nc1ccccc1	15.1	?	14.1µM*	-16.4%	-28.2%
CCOC(=O)c1c(C)c(C(=O)NCCCOC)c(C)n1C	49.5	-0.7%	1.2%	0.0%	?
CCn1nnnc1-c1ccc(OC)c(S(=O)(=O)NCc2ccccc2)c1	-4.5	3.3%	1.89µM*	13.1%	20µM*
Cn1c(=O)[nH]c(=O)c2c1nc(SCCN1CCOCC1)n2Cc1ccccc1	?	-8.6%	-1.4%	-4.8%	-22.1%
c1ccc(-c2csc3nnc(SCc4ccc5c(c4)OCO5)n23)cc1	21.2	-16.0%	?	-13.8%	22.4µM*
CC1=C(C(=O)Nc2cccc(F)c2)C2(CCCCCC2)OC1=O	·	5.6%[46 µM]	·	·	·
COc1ccccc1NS(=O)(=O)c1cc(Cl)ccc1OC	-113.7*	0.6%	6.7%	-2.8%	-15.5%
CCOC(=O)N1CCC(N2C(=O)c3ccccc3C2Nc2ccc(S(=O)(=O)N(CC)CC)cc2)CC1 (centres undefined)	·	·	0.199µM*	·	·
Cc1c(C(=O)OC2CCCC2)[nH]c2c1C(=O)CC(c1ccco1)C2 (centres undefined)	-108.4*	?	11.2µM*	-6.4%	-8.3%
COCCNC(=O)COc1ccc(C)cc1C	-23.2	2.4%	-14.2%	1.9%	14.1µM*
N#Cc1c(SCC(N)=O)nsc1SCc1ccccc1Cl	-4.0	-6.5%	?	-2.5%	-13.3%
CCCCN1C(=O)C2(NNc3ccccc3O2)c2ccccc21 (centres undefined)	?	4.2%	0.282µM*	?	31.6µM*
CC(C)C(=O)NC(=S)/C=C1/N(C)c2ccccc2C1(C)C	·	1.3%[46 µM]	8.91µM*	·	·
CCN(CC)CCCNC(=O)Cc1ccc(NC(=O)N2CCCCc3ccccc32)cc1	·	7.3%[46 µM]	·	·	·
CCOC(=O)CSc1nc2ccc(NC(=O)COc3ccccc3C)cc2s1	·	12.2%[46 µM]	·	·	·
Nc1ncc(Br)cc1S(=O)(=O)NCCC(=O)N1CCN(c2ccccn2)CC1	-113.4*	?	?	-1.1%	-13.0%
C/C(=N\N=C1\NC(=O)C(CC(=O)NCc2ccccc2)S1)C(C)C (centres undefined)	·	4.8%[46 µM]	-6.6%	·	·
CCC(c1nnnn1Cc1ccco1)N(CCc1ccccc1)Cc1cc2cc(C)ccc2[nH]c1=O (centres undefined)	-24.9	?	25.1µM*	-14.9%	·
O=C1[C@H]2[C@H]3[C@H](O)[C@H](O)C/C(=N/OCc4ccccc4)[C@@H]3CC[C@@H]2C(=O)N1Cc1ccccc1	·	·	14.9%[13.5 µM]	·	·
COc1cc([C@H]2Oc3cc([C@H]4Oc5cc(O)cc(O)c5C(=O)[C@@H]4O)ccc3O[C@@H]2CO)ccc1O	·	?	14.1µM*	5.0%	-23.6%
CCc1ccc(OCC(=O)c2c(O)c3ccccc3oc2=O)cc1	·	-1.7%[46 µM]	?	·	·
C=C(CO)C1Cc2c(ccc3c2OC2COc4cc(OC)c(OC)cc4C2C3=O)O1 (centres undefined)	·	·	22.4µM*	1.8%	-8.6%
Cc1cccn2c3c(c(=O)nc12)C(c1ccc(F)cc1)CC(=O)N3 (centres undefined)	·	-16.4%[46 µM]	·	·	·
Cc1ccccc1Nc1nnc(SCc2cc(=O)n3ccsc3n2)s1	-19.6	1.0%	?	-5.0%	28.2µM*
COc1ccc(C(=O)C2CCCN(C(=O)COc3ccc(C(C)=O)cc3)C2)cc1F (centres undefined)	·	22.7%[46 µM]	?	·	·
Cc1ncc([N+](=O)[O-])n1CCO	42.5	?	7.94µM*!	-0.3%	-20.7%
